About 79,000 compounds went through this panel and 15% of them were active in at least one assay; those are over-represented in the sample as a whole. Rule as the data show it: active = growth inhibition above about 70%; inactive = the rest.
Key:
[1] = NCI Yeast Anticancer Drug Screen. Data for the rad50 strain (AID 155);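 also: 0% = growth of vehicle-only cultures of the same strain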; conditions: S. cerevisiae rad50 strain growth inhibition; at 50.0 µM; active compounds read high
In short: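 Genetically altered yeast (DNA repair pathway); compound treatment; growth inhibition vs vehicle ctrl.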

[2] = NCI Yeast Anticancer Drug Screen. Data for the mec2-1 strain (AID 157); conditions: S. cerevisiae mec2-1 strain, at 50.0 µM, active compounds read high
In short: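 Vehicle-treated cultures served as reference for growth inhibition of compound-exposed mec2-1 yeast.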

[3] = NCI Yeast Anticancer Drug Screen. Data for the sgs1 mgt1 strain (AID 161);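 also: 0% = growth of cultures given vehicle only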; conditions: S. cerevisiae sgs1 mgt1 strain, at 50.0 µM, active compounds read high
In short: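 Mutant yeast exposed to compound; growth scored against vehicle-only wells.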

[4] = NCI Yeast Anticancer Drug Screen. Data for the cln2 rad14 strain (AID 165);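 also: 0% = growth equal to vehicle treated cultures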; conditions: S. cerevisiae cln2 rad14 strain, at 50.0 µM, active compounds read high
In short: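 Each compound was tested on cln2 rad14 yeast. Inhibition of growth was calculated against vehicle-exposed controls.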

[5] = NCI Yeast Anticancer Drug Screen. Data for the bub3 strain (AID 167); conditions: S. cerevisiae bub3 mutant strain, at 50.0 µM, active compounds read high
In short: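 Yeast carrying a defined mutation is treated with each compound, and growth is compared with that of vehicle-exposed cells to give inhibition.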

[6] = NCI Yeast Anticancer Drug Screen. Data for the mlh1 rad18 strain (AID 175); conditions: S. cerevisiae mlh1 rad18 strain growth inhibition; at 50.0 µM; active compounds read high
In short: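 Vehicle-treated cultures served as the reference for growth inhibition in a yeast strain carrying DNA damage repair alterations exposed to each compound.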

Measured: growth inhibition

Cc1ccc(-c2c(C#N)c(-c3ccc(Cl)cc3)c(C#N)c(=O)n2NS(=O)(=O)c2ccc(C)cc2)cc1
inactive: [1] 20.9% | [2] 19.8% | [3] 30.4% | [4] 44.6% | [5] 15.7% | [6] 13.2%

O=C(O)C1C=CC2OC2C1C(=O)O (configuration not stated)
inactive: [1] 2.9% | [2] -28.2% | [3] -5.95% | [4] -31.9% | [5] 1.1% | [6] 4.7%

CC(=O)OCC(=O)[C@@]1(O)CC[C@H]2[C@@H]3C[C@H](C)C4=CC(=O)C=C[C@]4(C)[C@@]3(Br)[C@@H](O)C[C@@]21C
inactive: [1] 30.9% | [2] 7.75% | [3] 38.3% | [4] 35.9% | [5] 1.35% | [6] -9.1%

N/N=C(\N)SCc1ccc(N=C=S)cc1
inactive: [1] -4.8% | [2] 6.85% | [3] 17.4% | [4] 18.9% | [5] 16.5% | [6] 15.5%

CSc1c2c([nH]c(=O)c1C#N)-c1ccccc1CC2
inactive: [1] -6.5% | [2] -1.4% | [3] 4.85% | [4] 15.1% | [5] -3.65% | [6] 3.95%

Nc1ccc(P(=O)(O)c2ccc(N)cc2Br)c(Br)c1
inactive: [1] 35.1% | [2] -6.1% | [3] 18.4% | [4] 1.55% | [5] -4% | [6] -6.8%

Nc1nc(N)c2nc(C(=O)O)c(C(=O)O)nc2n1
inactive: [1] -20.6% | [2] -8.2% | [3] -11.5% | [4] -15.8% | [5] -19% | [6] -4.2%

Cc1cc(N(CCC#N)CCC#N)ccc1/C(N=Nc1ccccc1)=N\NC(=O)c1ccccc1
inactive: [1] 22.3% | [2] 16.6% | [3] 11.2% | [4] -8.5% | [5] -16.1% | [6] 31.8%

NC(=O)c1csc(C2O[C@@H](COP(=O)(O)OP(=O)(O)OC[C@H]3OC(n4cnc5c(N)ncnc54)[C@H](O)[C@@H]3O)[C@H](O)[C@@H]2O)n1 (some centres not stated)
inactive: [1] 28.8% | [2] -0.75% | [3] -0.55% | [4] -37.5% | [5] 2.75% | [6] 10.9%

[O-]c1c[n+](CCCC[n+]2cc([O-])on2)no1
inactive: [1] -5.4% | [2] -32.8% | [3] -13.3% | [4] 3.55% | [5] -60.7% | [6] -1.95%

CC(C)(Oc1ccc(/C=C/C(=O)c2ccccc2)cc1)C(=O)Nc1c(Cl)cccc1Cl
inactive: [1] -6.6% | [2] -46.6% | [3] -3.15% | [4] -65.5% | [5] -13.1% | [6] -1.45%

CC1=Nc2c(C)noc2CC(c2ccccc2O)C1 (configuration not stated)
inactive: [1] -1.5% | [2] -2.6% | [3] -2.05% | [4] 27.2% | [5] -15.8% | [6] -5.35%

CC(=O)N(C(C)=O)n1c(Cc2ccc(Cl)cc2)nn(C(C)=O)c1=O
inactive: [1] 7.85% | [2] -15.1% | [3] -9.2% | [4] 4.5% | [5] 10.7% | [6] -7.6%

O=C1OI(OI2OC(=O)c3ccccc32)c2ccccc21 (tested in a mixture with another compound)
inactive: [1] 11.7% | [2] -9.6% | [3] -19.1% | [4] -9.85% | [5] 17.9% | [6] 9.45%

COc1cc(C(=O)NO)c(Br)c(OC)c1OC
inactive: [1] -3.5% | [2] 9.5% | [3] -4.35% | [4] -5.6% | [5] -7.2% | [6] -3.7%

COc1ccc(C2=Nn3c(nc4sc(-c5ccccc5)cc4c3=O)SC2)cc1
inactive: [1] -16.9% | [2] -9.15% | [3] -25.6% | [4] 3.55% | [5] -8.05% | [6] -16%

COC(=O)C1(O)C(=O)NC2=C1C(=O)c1ccccc1C2=O (configuration not stated)
inactive: [1] 9.75% | [2] 5.8% | [3] 8.05% | [4] -8.7% | [5] 28.9% | [6] 13.8%

C/C(=N\N=P(c1ccccc1)(c1ccccc1)c1ccccc1)c1ccccc1
inactive: [1] 5.15% | [2] -6.5% | [3] 9.35% | [4] -1.4% | [5] 2.6% | [6] -14.3%

C/C(=N\O)C(=O)c1cccc([N+](=O)[O-])c1
inactive: [1] 12% | [2] 8.3% | [3] 15.4% | [4] 2.75% | [5] -7.45% | [6] 27.1%

CC(=O)Nc1nc(Cl)c2ncn(C3OC(COC(=O)c4ccccc4)CC3OC(=O)c3ccccc3)c2n1 (configuration not stated)
inactive: [1] 10.2% | [2] 3.1% | [3] -8.8% | [4] 2.6% | [5] 10.6% | [6] 4.5%

COc1ccc(OC(C)C(=O)O)c2c1CCCC2=O (configuration not stated)
inactive: [1] 21.6% | [2] 6.3% | [3] -17.1% | [4] 25.6% | [5] 5.15% | [6] 22.7%

C=C1C(OC(C)=O)CC(OC(C)=O)C2(C)C(OC(C)=O)C(OC(C)=O)C3=C(C)C(OC(=O)/C=C/c4ccccc4)CC(C(OC(C)=O)C12)C3(C)C (configuration not stated)
inactive: [1] 4.8% | [2] -12.1% | [3] 5.6% | [4] -4.75% | [5] 20.6% | [6] 15.6%

O=P1(C(c2ccccc2)c2ccccc2)OC2CC(Cl)CC(C2)O1 (configuration not stated)
inactive: [1] 4.9% | [2] -1.85% | [3] -6.9% | [4] -46.8% | [5] 0.25% | [6] -11.9%

Cc1cn(C2CC(N(C)C)C(CO)O2)c(=O)[nH]c1=O (configuration not stated)
inactive: [1] -28.2% | [2] -25.8% | [3] -18.4% | [4] 12.3% | [5] -28.3% | [6] -34.8%

COc1cccc(C2C3=C(COC3=O)Oc3cc4c(cc32)OCO4)c1 (configuration not stated)
inactive: [1] -41.1% | [2] -24.4% | [3] -31.4% | [4] -1.6% | [5] -4.55% | [6] -14.2%

N#CCc1c(Cl)ccc(Cl)c1Cl
inactive: [1] 37% | [2] 45.6% | [3] 44.6% | [4] 3.9% | [5] 58.8% | [6] 39.5%

CCCNc1ccc2c(c1)C(=O)c1ccccc1-2
inactive: [1] -3.5% | [2] -1.1% | [3] -0.15% | [4] -6.2% | [5] -0.65% | [6] -1.8%

CC(C)C(O)(C(=O)O)C(C)C
inactive: [1] 11.1% | [2] -11% | [3] -4.1% | [4] -4.3% | [5] -17.9% | [6] -1.15%

NC(=O)c1ccncc1
inactive: [1] -5% | [2] -7.3% | [3] -13.1% | [4] 5.35% | [5] -1.05% | [6] -6%

N#CC(CN1CCOCC1)[N+](=O)[O-] (configuration not stated)
inactive: [1] -2.2% | [2] -4.6% | [3] -14.2% | [4] -24.6% | [5] 16.6% | [6] -13.6%

O=C(c1cccc([N+](=O)[O-])c1)N1CCCCC1
inactive: [1] 1.4% | [2] -11.8% | [3] 16.2% | [4] -17.1% | [5] 4.1% | [6] -5.05%

CC1=CC(=O)C(C(C)C)CC1 (configuration not stated)
inactive: [1] 1.1% | [2] -1.05% | [3] -11.1% | [4] -43% | [5] -7.75% | [6] -0.35%

CCOC(=O)c1ccc(NC(=O)Nc2ccccc2C(=O)OC)cc1
inactive: [1] 9.95% | [2] 0.35% | [3] 2.7% | [4] 9.55% | [5] 25.4% | [6] 7.4%

O=C(C[N+](=O)[O-])OCc1ccccc1
inactive: [1] 14.8% | [2] 22.8% | [3] 6.4% | [4] -18.1% | [5] -0.4% | [6] 4.65%

C/C(=C/C(=O)O)c1ccccc1
inactive: [1] 10.7% | [2] -14.4% | [3] 2.2% | [4] -19.6% | [5] -15.3% | [6] -1.95%

O=C(O)c1ccncc1C(=O)O
inactive: [1] -4.3% | [2] -9.3% | [3] -17.1% | [4] 0.25% | [5] -5.8% | [6] 3%

C=CCOC(=O)C1CCCCC1C(=O)OCC=C (configuration not stated)
inactive: [1] 1.45% | [2] -1.65% | [3] 1.4% | [4] 3.3% | [5] 21.6% | [6] 1.9%

Reference: PubChem BioAssay (NCI)
